Screening data (PubChem BioAssay)
Sampled rows, rich in hits. Any-hit rate of the full collection: about 1.3%.
Bcl-xL primary: inhibitors of human Bcl-xL. Q07817. GST-Bcl-xL / FITC-Bim BH3 peptide fluorescence polarization. inhibition, % at 10.9 µM. 320,000 tested, 0.7% active. AID 2129;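 active means inhibition above the mean of all tested compounds plus 3 SD, cutoff set per campaign, cut at about 30% in these data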;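 further: 0% = DMSO wells and 100% = unlabeled Bim-BH3 peptide competitor; inhibitors lower millipolarization by displacing the labeled peptide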
GLD-1 TGE inh: GLD-1-TGE RNA interaction inhibition (C. elegans). inhibition, % at 5.96 µM. AID 2280. purified GLD-1 + fluorescein TGE RNA, fluorescence polarization. 320,000 tested, 0.44% active;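 active means percent inhibition above a per-plate cutoff, the plate mean of test compounds plus 3 SD, cut at about 30% in these data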;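 further: 0% = DMSO wells with GLD-1 and probe and 100% = wells lacking GLD-1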
E coli Lon inh: inhibitors of E. coli Lon protease; 360,000 tested, 0.42% active; purified E. coli Lon protease, fluorescence polarization; inhibition, % at 7.94 µM; AID 602123; in the data active means inhibition above about 13%, passing the limit was not always enough;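 further: 0% = enzyme with probe and DMSO and 100% = no enzyme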
Target sequence (P0A9M0 whole entry, looked up): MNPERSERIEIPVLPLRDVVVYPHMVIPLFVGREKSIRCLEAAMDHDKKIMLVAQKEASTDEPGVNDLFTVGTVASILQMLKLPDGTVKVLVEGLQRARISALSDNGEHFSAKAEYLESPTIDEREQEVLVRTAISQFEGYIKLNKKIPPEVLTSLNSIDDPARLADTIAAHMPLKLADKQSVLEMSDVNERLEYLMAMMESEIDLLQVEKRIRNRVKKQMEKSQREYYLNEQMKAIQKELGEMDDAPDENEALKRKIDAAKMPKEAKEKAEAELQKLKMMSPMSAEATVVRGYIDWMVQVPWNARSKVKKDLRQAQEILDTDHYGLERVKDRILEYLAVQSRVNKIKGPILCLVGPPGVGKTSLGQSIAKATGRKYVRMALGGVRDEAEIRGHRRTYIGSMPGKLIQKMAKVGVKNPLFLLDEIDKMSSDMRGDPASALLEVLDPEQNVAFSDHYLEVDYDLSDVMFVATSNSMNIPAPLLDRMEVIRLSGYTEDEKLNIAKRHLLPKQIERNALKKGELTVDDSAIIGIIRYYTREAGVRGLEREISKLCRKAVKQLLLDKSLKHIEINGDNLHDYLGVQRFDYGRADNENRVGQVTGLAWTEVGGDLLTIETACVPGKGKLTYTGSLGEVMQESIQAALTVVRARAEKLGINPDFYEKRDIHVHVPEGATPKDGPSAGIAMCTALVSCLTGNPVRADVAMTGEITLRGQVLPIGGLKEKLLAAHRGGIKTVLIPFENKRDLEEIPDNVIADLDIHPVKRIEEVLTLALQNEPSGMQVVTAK
EBV gp42 block: EBV gp42 inhibition | Q1HVG2 | Fluorescence polarization binding assay, mP read-out | inhibition, % (tested at 21.74 µM) | 220,000 tested, 0.42% active | AID 1085; in the data active means inhibition above about 50%
MEX-5 binding: C. elegans MEX-5 TCR-2 RNA binding activity | Q9XUB2 | MEX-5/FITC-TCR2 RNA binding, fluorescence polarization; hits give low values | activity score (negative = inhibition of binding), % at 10 µM | 300,000 tested, 0.38% active | AID 1832;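 active means inhibition past about -25% in most replicates, and total fluorescence under double the plate's negative control median, limit read from the data; inconclusive means replicates evenly split on the limit, or fluorescence at least double controls; inactive means too little inhibition in most replicates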;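 further: 0% = DMSO and -100% = 5 µM competing unlabeled TCR2 RNA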
* marks the source's active call; other numbers are inactive results; ? = inconclusive; nt = no result given; + = active, no number.

SMILES	Bcl-xL primary	GLD-1 TGE inh	E coli Lon inh	EBV gp42 block	MEX-5 binding
CC(=O)NC12CC3CC(C1)CC(C(=O)NCc1ccc(C)cc1)(C3)C2	-4	6	1	nt	-3
Nc1ccc(Br)c2c1C(=O)c1ccccc1C2=O	46*	16	nt	17	-2
CCOc1ccc(C2CC(c3c(O)c4ccccc4oc3=O)=NN2c2ccccc2)cc1OC (configuration not stated)	-44	-8	-6	141*	?
Cc1ccc2nc3sc(C(=O)N4CCOCC4)c(N)c3cc2c1	2	-6	0	-3	-44*
CCN(CC)CCN1C(=O)C(=O)/C(=C(/O)c2ccc(S(=O)(=O)N3CCOCC3)cc2)C1c1ccc(C(C)C)cc1 (configuration not stated)	8	2	7	nt	-1
COc1ccc(CNC(=O)c2ccc(-c3c(C)noc3C)c3ccoc23)cc1OC	nt	nt	0	nt	nt
Cc1ccc(/C=C(\C#N)C(=O)Nc2c(C)cccc2C)s1	-29	-32	-34	-48	-46*
C[C@@H]1CN([C@H](C)CO)C(=O)c2cc(Br)cnc2O[C@@H]1CN(C)Cc1ccc(-c2ccccc2)cc1	nt	nt	-16	nt	nt
CN1/C(=C\C=C2/SC(=S)N(CC(=O)O)C2=O)C(C)(C)c2ccccc21	36*	-38	-313	-138	?
C=CCOc1c(Br)cc(/C=N/Nc2ccc(C(=O)O)cc2)cc1OCC	8	-7	4	8	3
CCOCCCNC(=O)CCC(=O)NNc1nc2ccccc2c2nc(C)nn12	-5	3	-1	-26	-39*
COCCN1C[C@@H](CO)O[C@@H](n2cnc3c(N4CCCC4)ncnc32)C1	nt	nt	-13	nt	nt
CCCOc1ccc(/C=c2\sc3nc(-c4ccco4)nn3c2=O)cc1OCC	3	3	-11	36	-67*
CCN(CC)c1ccc2cc(-c3nc4ccccc4[nH]3)c(=O)oc2c1	81*	42*	-193	45	?
Cn1c(N)c(C(=O)COC(=O)c2ccc3c(c2)C(=O)N(c2ccc(Cl)cc2)C3=O)c(=O)n(C)c1=O	6	4	0	6	-1
CN1C=CC2=C(C#N)C(N)C(C#N)(C#N)[C@H](c3ccccc3)[C@H]2C1 (some centres not stated)	81*	30	13	9	?
CC(C)N(C(=O)C[n+]1ccc(/C=N/O)cc1)C(C)C	1	6	-276	77*	0
COc1cccc(CN2CC(C(=O)NCCc3ccc(C)s3)CCC2=O)c1 (configuration not stated)	6	2	-17	nt	0
O=C1Nc2ccccc2SC(c2ccccc2)C1O (configuration not stated)	22	4	-9	67*	-6
Cc1ccc2cc(C=C(C#N)C#N)c(N3CCCCC3)nc2c1	0	-3	4	117*	-2
Cc1cc(NC(=O)Cn2nc(C)c([N+](=O)[O-])c2C)no1	1	2	10	6	0
COc1ccccc1N1CCN(C2=Nc3cccc4cccc2c34)CC1	3	8	-12	7	-8
O=C(OCC(=O)N1CCN(C(=O)c2ccco2)CC1)c1cc(-c2ccco2)nc2ccccc12	31*	12	7	76*	1
Cc1ccc(CNC(=O)CN2c3cccc4cccc(c34)S2(=O)=O)cc1	42*	22	-4	nt	nt
Cc1ccc2[nH]c(O)c(N=NC(=O)c3ccc(NS(=O)(=O)c4cccs4)cc3)c2c1	12	7	-4	58*	0
SMILES	Bcl-xL primary	GLD-1 TGE inh	E coli Lon inh	EBV gp42 block	MEX-5 binding
N#CCN(CC#N)C(=O)C1c2ccccc2Oc2ccccc21	+	+	12	nt	1
Cc1ccc2c(c1)C1C=CCC1C(C(=O)O)N2 (configuration not stated)	62*	10	nt	79*	-1
CCCCc1nc(SCC(=O)N2CCOCC2)c2c(=O)n(C)c(=O)n(C)c2n1	-3	2	-2	nt	-3
CCN(CC)S(=O)(=O)c1ccc(C)c(NC(=O)COC(=O)C=C(C)C)c1	0	1	5	-18	-4
CCN(CC(=O)Nc1c(F)cccc1F)C(=O)CNC(=O)c1ccc2ccccc2c1	7	3	-5	nt	nt
COc1ccc(/C=N/NC(=O)CCN2CCN(c3ccccc3)CC2)c(OC)c1OC	-1	-4	-10	4	3
CCCN1CCc2c(sc(NC(=O)C3CCN(S(=O)(=O)c4cccs4)CC3)c2C(N)=O)C1	-1	-6	-5	nt	-1
N#CC1=C(N)OC2=C(CC/C2=C\c2ccc(F)cc2)C1c1ccc(F)cc1 (configuration not stated)	-41	-7	nt	61*	-2
CC1CCCN(CCCCOc2cccc(Br)c2)C1 (configuration not stated)	2	-2	-9	-13	2
CN(C)c1ccc(N/C=C/C(=O)C(C)(C)C)cc1	32*	3	2	-11	0
COc1ccc(OC)c(S(=O)(=O)NC2CC(=O)N(c3cccc(F)c3)C2)c1 (configuration not stated)	10	0	5	nt	3
CCC[n+]1c2ccccc2cc2ccccc21	37*	29	7	nt	-19
CC[C@]12c3[nH]c4ccc(OC)cc4c3CCN1C(=O)C(CC(=O)NCCCN(C)C)C[C@@H]2C(=O)N1CCN(C(=O)c2ccco2)CC1 (some centres not stated)	nt	nt	-4	nt	nt
COc1ccc(CN2C(=O)c3cccnc3C2=O)cc1S(=O)(=O)N(C)c1ccc(C)cc1	5	-5	2	nt	-2
N#Cc1nc(Cc2cccc3ccccc23)oc1N1CCC(C(N)=O)CC1	33*	0	-2	-6	-1
CN(C=[N+](C)C)c1cccc2c1C(=O)c1ccccc1C2=O	35*	18	15	1	-28*
Cc1ccc(C)n1-c1ccccc1N	92*	99*	nt	6	-21
Cc1ccc(S(=O)(=O)c2cc3c(=O)n4cccc(C)c4nc3n(CC3CCCO3)c2=N)cc1C (configuration not stated)	0	-4	5	-6	-4
CC(N=Cc1cccc(O)c1O)c1ccccc1 (configuration not stated)	33*	15	10	-16	-3
CC(=O)c1cc(-c2ccccc2)n(CC(=O)N2CCN(C3CCCC3)CC2)c1C	45*	15	28	-3	-17
N#Cc1c(N)sc2c1CCCCCC2	8	-1	-5	-24	0
Cc1ccc(C2=N/C(=C/N3CCOCC3)C(=O)O2)cc1	0	-6	-4	-12	1
COCCNC(=O)c1cc(-c2ccc(-c3ccccc3)cc2)nc2ccccc12	-2	-8	-7	nt	1
CC(C)CSC1=NSC2=NC(=O)/C(=C\c3ccccc3)C(=N)N12	-4	-13	-28	0	-5
COc1ccc(-n2c(O)c(/C=N/NS(=O)(=O)c3cc(C)ccc3C)c3ccccc3c2=O)cc1OC	54*	-74	-449	-19	-31*
CCN(CC)C(=O)/C(=C\c1ccc(Br)cc1)NC(=O)c1ccccc1OC	7	-4	-5	61*	1
